Measured values from PMC5540273 (PLoS ONE, 2017).

Experiments:
Settings in all cases: concentration: 1 μM, replicates: in singlicate; n = 1
TNNI3K = system: TNNI3K
TRKA = system: T1, TRKA
T1 construct: gene NTRK1

TRKB = system: TRKB
TRKC = system: T2, TRKC
T2 construct: gene NTRK3

TRPM6 = system: TRPM6
TSSK1B = system: TSSK1B
TSSK3 = system: TSSK3
TTK = system: TTK
TXK = system: TXK
[1] = system: TYK2(JH1domain-catalytic)
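Also: KINOMEscan kinase panel screen.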

| SMILES | %Inh (TNNI3K) [%] | %Inh (TRKA) [%] | %Inh (TRKB) [%] | %Inh (TRKC) [%] | %Inh (TRPM6) [%] | %Inh (TSSK1B) [%] | %Inh (TSSK3) [%] | %Inh (TTK) [%] | %Inh (TXK) [%] | %Inh [1] [%] |
| --- | --- | --- | --- | --- | --- | --- | --- | --- | --- | --- |
| COc1ccc(Nc2nccc(N3CCC(NC(=O)Nc4cccc(OC)c4)C3)n2)cc1 (centres unmarked) [GSK1379742] | 0 | 54 | 40 | 76 | 0 | 0 | 18 | 0 | 0 | 24 |
| Cn1cc(-c2ccc3c(c2)CCN3C(=O)Cc2cccc(Cl)c2)c2c(N)ncnc21 [GSK2606590] | 0 | 73 | 54 | 57 | 0 | 20 | 17 | 30 | 0 | 10 |
| Cc1ccc(C(=O)Nc2ccc(Nc3ccnc4cc(-c5nccs5)ccc34)cc2O)cc1.Cl [GW494702] | 6 | 60 | 20 | 25 | 29 | 13 | 6 | 0 | 52 | 42 |
| Cl.NC(=O)c1cccc(Nc2nccc(Nc3ccc(Oc4c(Cl)cccc4Cl)c(Cl)c3)n2)c1 [GW659009] | 0 | 20 | 7 | 11 | 36 | 8 | 88 | 10 | 0 | 21 |
| CN1CCN(CCCNc2nccc(-c3c(-c4ccc(F)cc4)nn4cc(C(F)(F)F)ccc34)n2)CC1 [GW621581] | 0 | 0 | 11 | 5 | 1 | 0 | 0 | 0 | 14 | 28 |
| Cn1cc(-c2[nH]c3cc(NC(=O)[C@H](N)C4CCCCC4)cc4c3c2C=NNC4=O)cn1 | 54 | 91.6 | 64 | 57 | 11 | 73 | 23 | 0 | 32 | 95.1 |
| CC(C)(C)c1ccc2nccc(Nc3cccc(O)c3)c2c1 [GW856795] | 0 | 72 | 40 | 31 | 0 | 0 | 60 | 0 | 79 | 42 |
| O=C(Nc1n[nH]c2nc(-c3ccc(O)cc3)ccc12)C1CC1 [SB-710363] | 0 | 26 | 0 | 41 | 0 | 0 | 37 | 0 | 0 | 9 |
| COc1cccc(-c2ccc3c(NC(=O)C4CC4)n[nH]c3n2)c1 [SB-710903] | 5 | 0 | 66 | 58 | 0 | 0 | 3 | 0 | 0 | 52 |
| Nc1ncc(-c2ccc3nccc(-c4ccncc4)c3c2)cc1S(=O)(=O)N1CCOCC1 [GSK1627798] | 0 | 90.2 | 90.7 | 74 | 0 | 0 | 0 | 8 | 0 | 0 |
| O=C(NC1CCN(c2ccnc(Nc3ccc(F)cc3)n2)C1)c1cc2ccccc2s1 (centres unmarked) [GSK1379716] | 4 | 10 | 0 | 8 | 22 | 5 | 19 | 17 | 8 | 2 |
